Among the data in paper PMC13083723 (Patterns, 2026) are result_ITMP values, retold here.

The campaign covered roughly 5,400 compounds. About 190 (3.5%) showed an effect of 50% or more. The sample as a whole holds a higher share of strong results than the screen did.

In the assay the test system is Vero-E6. Put plainly: primary screen, phospholipidosis by LipidTOX staining; higher = more effect of the substance. The conditions noted are these: 10 µM. The protocol:
To measure drug-induced PLD in Vero-E6 cells, we used the HCS LipidTOX Red Phospholipidosis Detection Reagent (Invitrogen, #H34351), which is non-toxic to cell growth and remains well retained after aldehyde fixation. In this setup, compounds (at 10 μM concentration) and controls (amiodarone: 10 μM concentration; DMSO: 0.1 v/v %) were added to clear-bottom, 384-well plates (PhenoPlate 384-well, black, optically clear flat bottom, tissue-culture treated, Revvity #6057302) using the Echo Liquid Handler (Labcyte).
On to `CN1c2c(nc(N)[nH]c2=O)NC[C@@H]1CNc1ccc(C(=O)N[C@@H](CCC(=O)[O-])C(=O)[O-])cc1`, for which the result_ITMP amounted to -7.73%.
Turning to `NC(N)=NC(=O)c1cnn(-c2cccc3ncccc23)c1C1CC1`, the result_ITMP is given as -1.94%.
As to `O=C([O-])c1nc(=O)[nH]c(=O)[nH]1`, the result_ITMP is -2.23%.
The result for `COc1cc2nccc(Oc3ccc(NC(=O)C4(C(=O)Nc5ccc(F)cc5)CC4)cc3)c2cc1OC` reads 0.07%.
In the case of `COc1cccc(CCc2ccccc2OCC(CN(C)C)OC(=O)CCC(=O)O)c1` (stereo not drawn), the result_ITMP was determined as 64.3%.
The figure for `OC[C@H]1O[C@@H](O[C@@H]2[C@H](O)[C@@H](O)[C@H](O[C@H]3[C@H](O)[C@@H](O)C(O)O[C@@H]3CO)O[C@@H]2CO)[C@H](O)[C@@H](O)[C@H]1O` (stereo partly drawn) is 3.95%; for `Nc1ncnc2c1nc(Br)n2[C@@H]1O[C@@H]2COP(=O)([O-])O[C@H]2[C@H]1O` it is 15.8%; for `C=C1/C(=C\C=C2/CCC[C@]3(C)[C@@H]([C@H](C)/C=C/[C@H](C)C(C)(C)O)CC[C@@H]23)C[C@@H](O)C[C@@H]1O` it is -2.3%.
For the molecule `COc1ccccc1N1CCN(CCCCN2C(=O)c3ccccc3C2=O)CC1`, the result_ITMP is recorded as -0.85%.
The result for `COc1cc(N2CCOCC2)ccc1Nc1ncc(Cl)c(Nc2ccccc2NS(C)(=O)=O)n1` reads 51.4%.
The figure for `COc1cc[nH]c2ncc(C(=O)C(=O)N3CCN(C(=O)c4ccccc4)C[C@H]3C)c1-2` is -6.29%; for `Cc1ccc(C(=O)Nc2ccc(CN3CCN(C)CC3)c(C(F)(F)F)c2)cc1C#Cc1cnc2[nH]ncc2c1` it is 6.57%; for `CC(C)(C)c1ccc(C(O)CCCN2CCC(C(O)(c3ccccc3)c3ccccc3)CC2)cc1` (stereo not drawn) it is -4.73%.
In the case of `OC[C@H]1O[C@@H]2O[C@H]3[C@H](O)[C@@H](O)[C@@H](O[C@H]4[C@H](O)[C@@H](O)[C@@H](O[C@H]5[C@H](O)[C@@H](O)[C@@H](O[C@H]6[C@H](O)[C@@H](O)[C@@H](O[C@H]7[C@H](O)[C@@H](O)[C@@H](O[C@H]8[C@H](O)[C@@H](O)[C@@H](O[C@H]1[C@H](O)[C@H]2O)O[C@@H]8CO)O[C@@H]7CO)O[C@@H]6CO)O[C@@H]5CO)O[C@@H]4CO)O[C@@H]3CO`, the result_ITMP is listed as -4.2%.
Take `CC(C)c1cc2c(cc1S(=O)(=O)O)[C@@]1(C)CCC[C@@](C)(C(=O)O)[C@@H]1CC2`: the result_ITMP was -4.65%.
In the case of `COC(=O)C1=C(C)NC(C)=C(C(=O)OCCN2CCN(C(c3ccccc3)c3ccccc3)CC2)C1c1cccc([N+](=O)[O-])c1` (stereo not drawn), the result_ITMP turned out to be 11.6%.
Consider `CN1C2C[C@H](OC(=O)[C@H](CO)c3ccccc3)C[C@H]1[C@H]1OC21` (stereo partly drawn), for which the result_ITMP was -1.02%.
In the case of `C=C1/C(=C/C=C2\CCC[C@]3(C)[C@@H]([C@H](C)/C=C/[C@@H](C)C(C)C)CC[C@@H]23)C[C@@H](O)C[C@@H]1O`, the result_ITMP stood at -2.6%.
The result for `CC1(C)[C@@H]2C[C@H]1[C@@](C)(O)[C@@H](O)C2` reads -2.34%; that for `Nc1ncnc2[nH]cnc12`, -2.75%.
The figure for `COc1ccccc1C1(O)CCN(CCCn2c3ccccc3c3ccccc32)CC1` is 52.4%; for `CC(=O)CC(=O)[O-]` it is 1.77%.
The result for `O=c1nc[nH]c2c([C@@H]3N[C@H](CO)[C@@H](O)[C@H]3O)c[nH]c12` reads -0.15%; that for `CCN(CC)CCOc1ccc(Cc2ccccc2)cc1`, 30.2%; that for `CN1CCCC1CCSc1ccc(O)cc1` (stereo not drawn), 2.34%.
Turning to `Nc1c(CC(=O)[O-])cccc1C(=O)c1ccc(Br)cc1`, the result_ITMP was 0.95%.
Turning to `CC(C)(O)c1ccccc1CC[C@@H](SCC1(CC(=O)[O-])CC1)c1cccc(/C=C/c2ccc3ccc(Cl)cc3n2)c1`, the result_ITMP is listed as 3.69%.
Take `COc1cc(C(=O)NCc2ccc(OCCN(C)C)cc2)cc(OC)c1OC`: the result_ITMP is -1.29%.
The result for `CCN(CC)CCCCNc1ncc2cc(-c3c(Cl)cccc3Cl)c(NC(=O)NC(C)(C)C)nc2n1` reads 69.2%.
The result for `COc1c(C)c(C(=O)c2ccc(N)c(C(=O)[O-])c2)n2ccccc12` reads -3.94%; that for `O[C@@H]1[C@H](O)[C@@H](CCl)O[C@H]1n1cnc2c(NC3CC4CCC3C4)ncnc21` (mixture of isomers), -1.27%; that for `C[C@]12CCC(=O)C=C1CC[C@@H]1[C@@H]2[C@@H](O)C[C@]2(C)C(=O)CC[C@@H]12`, -4.8%.
Regarding `CCOc1ccc(-c2ccc(Cn3c(CC(C)(C)C(=O)[O-])c(SC(C)(C)C)c4cc(OCc5ccc(C)cn5)ccc43)cc2)cn1`, the result_ITMP is 0.09%.
As for `O=C([O-])CN(CCN(CC(=O)[O-])CC(=O)O)CCN(CC(=O)[O-])CC(=O)O`, the result_ITMP is 0.03%.
The result for `Nc1nnc2[nH]c3ccccc3nc1-2` reads -7.77%.
Turning to `COc1cc(C)c2c(Oc3cccc(C(F)(F)F)c3)c(OC)cc(NC(C)CCCN)c2n1` (stereo not drawn), the result_ITMP came to 51.6%.
`CC/C(=C(\c1ccc(O)cc1)c1ccc(OCCN(C)C)cc1)c1ccccc1`: the result_ITMP is on record as 20.4%.
`NC(=O)OC[C@@H]1[C@H](NC(=O)/C(=N\OCC(=O)[O-])c2csc(N)n2)C(=O)N1S(=O)(=O)[O-]`: the result_ITMP is on record as 0.72%.
On to `O=C1[C@@H]2[C@H]3CC[C@H](C3)[C@@H]2C(=O)N1C[C@@H]1CCCC[C@H]1CN1CCN(c2nsc3ccccc23)CC1`, for which the result_ITMP was determined as 3.52%.
Regarding `N[C@H]1CC[C@H](N[C@@H]2C[C@H]2c2ccccc2)CC1`, the result_ITMP worked out at 65.7%.
The result for `Clc1ccc(C2(c3ccc(-c4cn[nH]c4)cc3)CCNCC2)cc1` reads 96.9%; that for `CN1CCC(=C2c3ccccc3CC(=O)c3sccc32)CC1`, 29%.
The figure for `C[C@@]12C[C@@]3(O)O[C@@H](O1)[C@]1(COC(=O)c4ccccc4)[C@H]3C[C@@]12O[C@@H]1O[C@H](CO)[C@@H](O)[C@H](O)[C@H]1O` is -5.49%; for `Oc1ccc(OCc2ccccc2)cc1` it is -11.6%; for `COc1cc(C(=O)NCC2(N(C)C)CCCC2)cc(OC)c1OCc1ccccc1` it is 25.4%.
The result for `CN[C@@H]1[C@H](OC2[C@H](O[C@H]3[C@H](O)[C@@H](O)[C@H](NC(=N)N)[C@@H](O)[C@@H]3NC(=N)N)O[C@@H](C)[C@]2(O)C=O)O[C@@H](CO)[C@H](O)[C@H]1O` (stereo partly drawn) reads -1.71%; that for `O=C(O)Cc1ccc(OCc2ccccc2)c(Cl)c1`, 2.22%; that for `CCN(CC)C(C)C(=O)c1ccccc1` (stereo not drawn), -5.15%.
Turning to `CN1CCC2=C(C1)C(c1ccccc1)c1ccccc12` (stereo not drawn), the result_ITMP is listed as 6.76%.
Take `CC1CCC(O)C/C1=C\C=C1/CCCC2(C)C1CCC2C(C)/C=C/C(C)C(C)C` (stereo not drawn): the result_ITMP is given as 0.34%.
The figure for `O=C([O-])c1ccccc1-c1c2cc(I)c(=O)c(I)c-2oc2c(I)c([O-])c(I)cc12` is 7.91%.
For the molecule `O=C([O-])C1[O][Sb]2[O]C(=O)C([O]2)C(C(=O)[O-])[O][Sb]2[O]C(=O)C1[O]2` (stereo not drawn), the result_ITMP is listed as -8.7%.
Consider `Cc1ccc2c(c1)c1c3n2CCNC3CCC1` (stereo not drawn), for which the result_ITMP turned out to be 51.5%.
In the case of `CCc1oc2ccccc2c1C(=O)c1cc(Br)c(O)c(Br)c1`, the result_ITMP is on record as 0.74%.
For `COc1cc2c(Nc3ccc(NC(=O)c4ccccc4)cc3)ncnc2cc1OCCCN1CCOCC1`, the result_ITMP came to -3.61%.
With `COc1ccc(OCC2c3cc(OC)c(OC)cc3CCN2C(=O)c2cccc(Cl)c2)cc1` (stereo not drawn), the result_ITMP came out at -4.92%.
The figure for `CC1(C)CCC[C@]2(C)[C@H]3CC(=O)O[C@]3(C)CC[C@@H]12` is 1.48%; for `C[C@]12CC[C@H]3[C@@H](CCC4=CC(=O)CC[C@@H]43)[C@@H]1CC[C@@H]2O` it is -1.6%.
The result for `CCOc1ccc(S(=O)(=O)[O-])c2cccnc12` reads -2.55%; that for `N=C1NCCN1CC(=O)O`, 1.96%; that for `CC(C)(C)CCN1C[C@@H]2[C@@H](CNC(=O)c3cc(Cl)cc(Cl)c3)[C@@H]2C1`, 20.6%.
The result for `Cc1nc(Nc2cnn(C3CCNCC3)c2)nc2c1N(C)C(=O)c1cc3ccccc3cc1N2C` reads 103%; that for `CC1(S(=O)(=O)[O-])CC(=O)c2ccccc2C1=O` (stereo not drawn), -0.84%; that for `CNCCC=C1c2ccccc2C=Cc2ccccc21`, 42.4%.
Take `C[C@]12CC[C@@H]3c4ccc(OC(=O)N(CCCl)CCCl)cc4CC[C@H]3[C@@H]1CC[C@@H]2OP(=O)([O-])[O-]`: the result_ITMP is listed as -4.08%.
With `c1ccc2c(c1)Sc1ccccc1N2CC1CN2CCC1CC2` (stereo not drawn), the result_ITMP stood at 71.6%.
Consider `C1=C/COCc2cc(ccc2OCCN2CCCC2)Nc2nccc(n2)-c2cccc(c2)COC/1`, for which the result_ITMP worked out at 78.8%.
With `CC[C@@H]1C(=O)N(C)c2cnc(Nc3ccc(C(=O)N[C@H]4CC[C@H](N5CCN(CC6CC6)CC5)CC4)cc3OC)nc2N1C(C)C`, the result_ITMP worked out at 81.5%.
The figure for `COc1ccc(CCN(C)CCc2ccc(OC)c(OC)c2)cc1OC` is -1.15%; for `CN(C)CCOc1ccc(/C(=C(/CCCl)c2ccccc2)c2ccccc2)cc1` it is 20.4%.
The result for `COc1ccc(CCN)cc1OC` reads -4.61%; that for `CCN(CC)CCCCNc1ncc2cc(-c3cc(OC)cc(OC)c3)c(NC(=O)NC(C)(C)C)nc2n1`, 90.1%.
The result for `CCC1=C[C@@H]2C[N@@]3CCc4c([nH]c5ccccc45)[C@@](C(=O)OC)(C2)[C@@H]13` reads 6.61%; that for `CN(CC[C@@H](Oc1ccc(-c2ccccc2)cc1)c1ccc(F)cc1)CC(=O)O`, 0.25%; that for `COc1ccccc1N1CCN(CCCCN2C(=O)CCC2=O)CC1`, 6.62%.
Consider `CNC(=O)c1ccccc1Nc1nc(Nc2ccc(N3CCOCC3)cc2OC)ncc1Cl`, for which the result_ITMP was 3.78%.
Regarding `CN(C)CC(O)Cn1c2ccc(Br)cc2c2cc(Br)ccc21` (stereo not drawn), the result_ITMP stood at 28.6%.
Turning to `O=C([O-])[C@H](O)[C@@H](O)[C@H](O)[C@H](O)C(O)CO` (stereo partly drawn), the result_ITMP was -2.51%.
